Laboratory results from paper PMC7862700, “An all-to-all approach to the identification of sequence-specific readers for epigenetic DNA modifications on cytosine”.

What was measured:
Test in all cases: DAPPL (digital affinity profiling via proximity ligation, sequencing); 10 mM Tris-HCl pH 7.5, 50 mM NaCl, 1 mM DTT, 4% glycerol, room temperature, 30 min; GST-TFs on glutathione beads, 16-mer random dsDNA library, 0.1% formaldehyde crosslink after washing; high values mean tight binding
Conditions in all cases: protein: recombinant; tags: N-terminal GST; dsDNA, one strand shown
FLI1 = target: T1, FLI1 (Homo sapiens, UniProt Q01543 1-452)
T1 sequence: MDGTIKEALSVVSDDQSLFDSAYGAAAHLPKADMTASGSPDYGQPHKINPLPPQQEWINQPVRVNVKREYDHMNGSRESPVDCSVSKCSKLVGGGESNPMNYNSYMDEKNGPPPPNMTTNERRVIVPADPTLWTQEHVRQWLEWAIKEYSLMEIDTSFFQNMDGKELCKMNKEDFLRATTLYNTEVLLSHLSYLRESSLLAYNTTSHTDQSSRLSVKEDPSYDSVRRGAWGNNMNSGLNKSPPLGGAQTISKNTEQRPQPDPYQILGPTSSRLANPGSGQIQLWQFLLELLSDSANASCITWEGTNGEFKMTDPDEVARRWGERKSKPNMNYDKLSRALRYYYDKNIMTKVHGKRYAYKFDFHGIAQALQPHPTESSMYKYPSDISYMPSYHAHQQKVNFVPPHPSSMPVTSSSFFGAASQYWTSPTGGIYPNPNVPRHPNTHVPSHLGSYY
Procedure, shortened: (§1)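 Pools were built from human transcription factors expressed in yeast as GST fusions, captured on glutathione beads and DNA-barcoded, along with a tag-only sample. Incubation with 200 nmole of a 16-mer random double-stranded DNA library lasted 30 min at room temperature in Tris/NaCl/DTT/glycerol buffer, and was followed by washing, 0.1% formaldehyde crosslinking, proximity ligation, PCR amplification and Illumina NextSeq500 sequencing. Binding signal is the quotient of each hexamer's read frequency for a factor and its frequency for the tag-only sample.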

ELK1 = target: T2, ELK1 (Homo sapiens, UniProt P19419 1-428)
T2 sequence: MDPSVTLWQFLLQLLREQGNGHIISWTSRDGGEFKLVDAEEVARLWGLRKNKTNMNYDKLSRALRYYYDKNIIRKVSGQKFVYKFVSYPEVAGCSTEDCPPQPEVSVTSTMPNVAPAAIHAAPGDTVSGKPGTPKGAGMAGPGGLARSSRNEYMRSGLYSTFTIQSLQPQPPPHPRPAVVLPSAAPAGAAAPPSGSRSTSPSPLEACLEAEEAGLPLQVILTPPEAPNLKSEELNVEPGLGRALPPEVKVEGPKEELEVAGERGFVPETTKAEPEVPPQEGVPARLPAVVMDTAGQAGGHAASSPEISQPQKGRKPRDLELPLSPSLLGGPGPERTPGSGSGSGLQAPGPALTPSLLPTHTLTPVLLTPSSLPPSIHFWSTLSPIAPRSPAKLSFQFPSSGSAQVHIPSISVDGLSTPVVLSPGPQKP
Procedure, shortened: as §1

GABPA = target: T3, GABPA (Homo sapiens, UniProt Q06546 1-454)
T3 sequence: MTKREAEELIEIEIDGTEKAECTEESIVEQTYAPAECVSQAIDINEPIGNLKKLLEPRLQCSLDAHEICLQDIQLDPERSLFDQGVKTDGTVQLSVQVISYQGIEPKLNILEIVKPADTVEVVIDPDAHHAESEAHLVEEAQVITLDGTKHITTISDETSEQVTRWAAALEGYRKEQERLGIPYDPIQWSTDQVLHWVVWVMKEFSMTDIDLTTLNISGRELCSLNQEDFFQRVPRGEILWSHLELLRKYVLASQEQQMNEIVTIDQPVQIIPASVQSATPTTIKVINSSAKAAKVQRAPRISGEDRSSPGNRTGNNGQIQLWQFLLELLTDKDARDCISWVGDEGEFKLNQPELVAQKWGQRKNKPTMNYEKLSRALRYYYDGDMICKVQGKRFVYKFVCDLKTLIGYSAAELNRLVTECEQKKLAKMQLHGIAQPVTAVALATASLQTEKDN
Procedure, shortened: as §1

ERG = target: T4, ERG (Homo sapiens, UniProt P11308 1-479)
T4 sequence: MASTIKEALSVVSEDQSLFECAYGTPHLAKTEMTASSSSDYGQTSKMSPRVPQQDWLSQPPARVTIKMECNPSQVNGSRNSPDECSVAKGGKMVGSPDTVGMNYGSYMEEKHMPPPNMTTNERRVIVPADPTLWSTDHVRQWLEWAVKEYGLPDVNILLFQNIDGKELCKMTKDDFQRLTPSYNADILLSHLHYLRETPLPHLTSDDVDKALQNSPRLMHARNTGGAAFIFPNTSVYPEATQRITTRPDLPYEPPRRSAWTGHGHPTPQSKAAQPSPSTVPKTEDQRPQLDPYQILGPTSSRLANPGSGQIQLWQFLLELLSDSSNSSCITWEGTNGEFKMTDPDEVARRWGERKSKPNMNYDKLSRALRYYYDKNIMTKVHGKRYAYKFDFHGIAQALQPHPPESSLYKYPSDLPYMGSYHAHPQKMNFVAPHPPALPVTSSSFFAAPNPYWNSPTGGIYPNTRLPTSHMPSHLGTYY
Procedure, shortened: as §1

ELF1 = ELF1 (Homo sapiens, UniProt P32519 1-619)
Procedure, shortened: as §1

EHF = target: T5, EHF (Homo sapiens, UniProt Q9NZC4 1-300)
T5 sequence: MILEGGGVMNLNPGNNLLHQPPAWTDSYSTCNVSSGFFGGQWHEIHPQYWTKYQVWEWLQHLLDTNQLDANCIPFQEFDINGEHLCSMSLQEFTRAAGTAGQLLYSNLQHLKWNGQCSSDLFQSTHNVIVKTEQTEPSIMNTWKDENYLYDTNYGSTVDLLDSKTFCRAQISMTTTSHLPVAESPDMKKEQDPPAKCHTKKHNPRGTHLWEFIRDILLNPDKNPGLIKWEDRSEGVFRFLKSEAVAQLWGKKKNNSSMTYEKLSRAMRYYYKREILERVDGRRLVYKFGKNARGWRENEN
Procedure, shortened: as §1

SPI1 = SPI1 (Homo sapiens, UniProt P17947 1-270)
Procedure, shortened: as §1

SPIB = SPIB (Homo sapiens, UniProt Q01892 1-262)
Procedure, shortened: as §1

ELK3 = target: T6, ELK3 (Homo sapiens, UniProt P41970 1-407)
T6 sequence: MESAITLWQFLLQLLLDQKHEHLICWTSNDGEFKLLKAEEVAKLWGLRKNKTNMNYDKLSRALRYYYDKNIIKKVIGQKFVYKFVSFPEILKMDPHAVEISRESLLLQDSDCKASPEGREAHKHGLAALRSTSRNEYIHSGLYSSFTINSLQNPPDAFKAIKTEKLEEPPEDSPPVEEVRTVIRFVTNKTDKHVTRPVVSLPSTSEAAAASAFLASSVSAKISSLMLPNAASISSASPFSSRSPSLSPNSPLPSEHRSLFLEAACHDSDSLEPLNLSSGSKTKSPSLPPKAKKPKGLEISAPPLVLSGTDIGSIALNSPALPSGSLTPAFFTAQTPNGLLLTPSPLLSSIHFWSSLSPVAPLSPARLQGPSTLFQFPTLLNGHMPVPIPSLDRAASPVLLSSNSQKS
Procedure, shortened: as §1

FEV = target: T7, FEV (Homo sapiens, UniProt Q99581 1-238)
T7 sequence: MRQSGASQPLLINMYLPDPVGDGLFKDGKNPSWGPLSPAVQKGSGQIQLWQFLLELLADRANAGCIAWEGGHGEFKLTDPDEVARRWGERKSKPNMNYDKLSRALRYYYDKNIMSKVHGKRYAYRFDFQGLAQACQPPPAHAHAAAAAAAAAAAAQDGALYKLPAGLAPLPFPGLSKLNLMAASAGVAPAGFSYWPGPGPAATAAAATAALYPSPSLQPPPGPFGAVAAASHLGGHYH
Procedure, shortened: as §1

ETV5 = ETV5 (Homo sapiens, UniProt P41161 1-510)
Procedure, shortened: as §1

SPIC = target: T8, SPIC (Homo sapiens, UniProt Q8N5J4 1-248)
T8 sequence: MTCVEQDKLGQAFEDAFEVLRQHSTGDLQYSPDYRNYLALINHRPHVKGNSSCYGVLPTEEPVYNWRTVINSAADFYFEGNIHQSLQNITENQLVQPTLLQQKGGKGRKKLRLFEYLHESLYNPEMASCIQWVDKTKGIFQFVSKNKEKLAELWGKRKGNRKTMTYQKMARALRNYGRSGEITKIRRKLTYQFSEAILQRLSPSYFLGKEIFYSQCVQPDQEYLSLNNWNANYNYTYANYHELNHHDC
Procedure, shortened: as §1

ELF4 = ELF4 (Homo sapiens, UniProt Q99607 1-663)
Procedure, shortened: as §1

ELK4 = target: T9, ELK4 (Homo sapiens, UniProt P28324-2 1-405)
T9 sequence: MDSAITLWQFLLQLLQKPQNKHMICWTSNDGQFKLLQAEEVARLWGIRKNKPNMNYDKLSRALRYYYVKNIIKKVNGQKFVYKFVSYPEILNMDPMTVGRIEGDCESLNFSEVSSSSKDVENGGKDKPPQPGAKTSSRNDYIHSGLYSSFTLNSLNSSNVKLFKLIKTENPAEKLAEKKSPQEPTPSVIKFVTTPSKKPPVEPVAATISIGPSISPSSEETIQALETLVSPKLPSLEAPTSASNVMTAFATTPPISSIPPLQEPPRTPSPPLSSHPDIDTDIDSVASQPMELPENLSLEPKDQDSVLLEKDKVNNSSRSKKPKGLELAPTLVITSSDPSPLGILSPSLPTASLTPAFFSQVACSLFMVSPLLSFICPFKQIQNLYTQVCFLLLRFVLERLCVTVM
Procedure, shortened: as §1

ETV2 = target: T10, ETV2 (Homo sapiens, UniProt O00321 1-342)
T10 sequence: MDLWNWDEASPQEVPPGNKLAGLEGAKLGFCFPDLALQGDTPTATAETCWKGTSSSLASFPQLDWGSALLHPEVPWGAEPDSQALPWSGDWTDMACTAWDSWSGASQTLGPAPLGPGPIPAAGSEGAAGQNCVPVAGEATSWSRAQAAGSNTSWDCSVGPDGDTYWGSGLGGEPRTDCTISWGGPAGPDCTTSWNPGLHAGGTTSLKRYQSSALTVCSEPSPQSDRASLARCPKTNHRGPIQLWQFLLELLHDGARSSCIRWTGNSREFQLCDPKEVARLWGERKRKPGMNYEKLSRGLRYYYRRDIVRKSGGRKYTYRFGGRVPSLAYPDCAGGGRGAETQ
Procedure, shortened: as §1

ELF3 = target: T11, ELF3 (Homo sapiens, UniProt P78545 1-371)
T11 sequence: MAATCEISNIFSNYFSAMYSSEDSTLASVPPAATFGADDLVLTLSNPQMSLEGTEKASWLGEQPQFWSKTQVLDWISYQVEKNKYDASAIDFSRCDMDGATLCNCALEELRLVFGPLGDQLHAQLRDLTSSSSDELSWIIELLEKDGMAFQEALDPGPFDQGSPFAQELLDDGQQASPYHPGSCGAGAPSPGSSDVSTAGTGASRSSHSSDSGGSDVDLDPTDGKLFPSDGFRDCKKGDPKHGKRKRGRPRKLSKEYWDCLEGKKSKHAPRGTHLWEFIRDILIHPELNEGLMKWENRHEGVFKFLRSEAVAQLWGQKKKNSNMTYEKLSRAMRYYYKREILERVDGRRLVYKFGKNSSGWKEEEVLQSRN
Procedure, shortened: as §1

ETV1 = ETV1 (Homo sapiens, UniProt P50549 1-477)
Procedure, shortened: as §1

Chain of ETV5 (P41161 whole entry): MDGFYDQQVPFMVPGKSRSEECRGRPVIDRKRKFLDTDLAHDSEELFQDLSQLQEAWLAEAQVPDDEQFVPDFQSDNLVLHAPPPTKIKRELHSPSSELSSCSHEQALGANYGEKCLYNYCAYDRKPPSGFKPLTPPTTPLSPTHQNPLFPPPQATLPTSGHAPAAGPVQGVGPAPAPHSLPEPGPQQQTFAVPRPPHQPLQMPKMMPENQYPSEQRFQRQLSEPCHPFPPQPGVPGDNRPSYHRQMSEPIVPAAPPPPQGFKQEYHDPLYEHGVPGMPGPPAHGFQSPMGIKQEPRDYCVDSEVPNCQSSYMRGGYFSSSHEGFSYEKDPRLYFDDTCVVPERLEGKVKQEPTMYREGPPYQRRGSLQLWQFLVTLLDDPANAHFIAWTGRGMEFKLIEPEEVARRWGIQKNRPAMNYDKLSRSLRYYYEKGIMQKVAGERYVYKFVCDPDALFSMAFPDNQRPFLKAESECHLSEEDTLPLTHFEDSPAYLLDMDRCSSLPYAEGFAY
Chain of ELF1 (P32519 whole entry): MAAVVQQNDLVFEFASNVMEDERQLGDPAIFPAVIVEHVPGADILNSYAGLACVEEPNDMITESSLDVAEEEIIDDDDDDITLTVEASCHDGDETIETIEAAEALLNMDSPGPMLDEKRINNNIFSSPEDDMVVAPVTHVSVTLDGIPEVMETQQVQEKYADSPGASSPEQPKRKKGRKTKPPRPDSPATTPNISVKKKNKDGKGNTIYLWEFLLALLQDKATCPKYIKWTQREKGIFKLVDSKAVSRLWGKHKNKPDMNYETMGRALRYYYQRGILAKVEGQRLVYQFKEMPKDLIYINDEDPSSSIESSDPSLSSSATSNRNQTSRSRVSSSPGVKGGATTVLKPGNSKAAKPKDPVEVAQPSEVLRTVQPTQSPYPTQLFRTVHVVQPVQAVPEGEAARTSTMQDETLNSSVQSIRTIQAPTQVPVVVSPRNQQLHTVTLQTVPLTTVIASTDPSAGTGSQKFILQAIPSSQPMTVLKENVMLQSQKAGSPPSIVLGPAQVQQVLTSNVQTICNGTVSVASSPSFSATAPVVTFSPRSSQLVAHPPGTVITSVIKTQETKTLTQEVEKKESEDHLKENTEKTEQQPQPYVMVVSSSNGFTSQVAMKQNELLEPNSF
Chain of SPIB (Q01892 whole entry): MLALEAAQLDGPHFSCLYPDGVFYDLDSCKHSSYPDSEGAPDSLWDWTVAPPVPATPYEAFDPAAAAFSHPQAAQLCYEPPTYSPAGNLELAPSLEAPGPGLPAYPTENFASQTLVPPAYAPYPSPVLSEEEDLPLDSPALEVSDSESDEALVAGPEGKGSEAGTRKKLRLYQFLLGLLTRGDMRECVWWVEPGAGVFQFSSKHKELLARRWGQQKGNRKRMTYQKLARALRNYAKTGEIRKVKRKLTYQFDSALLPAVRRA
Chain of ELF4 (Q99607 whole entry): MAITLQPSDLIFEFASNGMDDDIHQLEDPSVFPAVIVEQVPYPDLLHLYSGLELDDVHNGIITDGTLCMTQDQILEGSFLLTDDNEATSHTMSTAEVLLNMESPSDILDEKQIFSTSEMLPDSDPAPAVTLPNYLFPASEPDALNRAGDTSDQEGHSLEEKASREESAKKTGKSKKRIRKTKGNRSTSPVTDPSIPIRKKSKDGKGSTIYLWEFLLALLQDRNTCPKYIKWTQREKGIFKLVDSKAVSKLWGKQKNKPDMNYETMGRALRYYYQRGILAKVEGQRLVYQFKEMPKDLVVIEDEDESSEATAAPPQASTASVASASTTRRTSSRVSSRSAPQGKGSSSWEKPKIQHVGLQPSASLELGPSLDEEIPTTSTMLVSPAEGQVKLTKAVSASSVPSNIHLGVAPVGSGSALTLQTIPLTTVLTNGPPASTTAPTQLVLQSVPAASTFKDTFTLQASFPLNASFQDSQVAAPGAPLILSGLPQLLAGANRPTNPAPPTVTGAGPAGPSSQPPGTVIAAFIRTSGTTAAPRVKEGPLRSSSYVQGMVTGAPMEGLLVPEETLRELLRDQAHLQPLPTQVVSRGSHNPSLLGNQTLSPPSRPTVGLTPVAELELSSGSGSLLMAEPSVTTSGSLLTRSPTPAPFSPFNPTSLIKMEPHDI
Chain of ETV1 (P50549 whole entry): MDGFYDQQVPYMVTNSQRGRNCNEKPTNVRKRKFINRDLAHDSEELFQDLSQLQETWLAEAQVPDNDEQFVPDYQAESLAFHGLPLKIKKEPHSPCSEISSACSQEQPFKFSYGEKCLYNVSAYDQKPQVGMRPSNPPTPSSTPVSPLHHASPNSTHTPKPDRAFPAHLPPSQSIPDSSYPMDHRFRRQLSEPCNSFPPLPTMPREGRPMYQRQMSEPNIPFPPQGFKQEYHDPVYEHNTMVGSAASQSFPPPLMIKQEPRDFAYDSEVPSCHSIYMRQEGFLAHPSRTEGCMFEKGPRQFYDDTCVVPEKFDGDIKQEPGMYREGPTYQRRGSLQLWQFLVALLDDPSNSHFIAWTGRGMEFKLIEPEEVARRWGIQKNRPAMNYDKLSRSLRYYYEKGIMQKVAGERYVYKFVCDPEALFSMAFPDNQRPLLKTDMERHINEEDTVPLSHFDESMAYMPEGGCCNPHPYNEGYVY

CACCAA
binding signal (FLI1): 1.02 fold enrichment (6-mer frequency, TF over GST control)
binding signal (ELK1): 1.16 fold enrichment (6-mer frequency, TF over GST control)
binding signal (GABPA): 1.03 fold enrichment (6-mer frequency, TF over GST control)
binding signal (ERG): 1.07 fold enrichment (6-mer frequency, TF over GST control)
binding signal (ELF1): 1.12 fold enrichment (6-mer frequency, TF over GST control)
binding signal (EHF): 1.06 fold enrichment (6-mer frequency, TF over GST control)
binding signal (SPI1): 1.07 fold enrichment (6-mer frequency, TF over GST control)
binding signal (SPIB): 1.04 fold enrichment (6-mer frequency, TF over GST control)
binding signal (ELK3): 1.15 fold enrichment (6-mer frequency, TF over GST control)
binding signal (FEV): 1.12 fold enrichment (6-mer frequency, TF over GST control)
binding signal (ETV5): 1.1 fold enrichment (6-mer frequency, TF over GST control)
binding signal (SPIC): 1.12 fold enrichment (6-mer frequency, TF over GST control)
binding signal (ELF4): 1.12 fold enrichment (6-mer frequency, TF over GST control)
binding signal (ELK4): 1.13 fold enrichment (6-mer frequency, TF over GST control)
binding signal (ETV2): 1.12 fold enrichment (6-mer frequency, TF over GST control)
binding signal (ELF3): 1.1 fold enrichment (6-mer frequency, TF over GST control)
binding signal (ETV1): 1.01 fold enrichment (6-mer frequency, TF over GST control)

TGGTGT
binding signal (FLI1): 1.28 fold enrichment (6-mer frequency, TF over GST control)
binding signal (ELK1): 1.18 fold enrichment (6-mer frequency, TF over GST control)
binding signal (GABPA): 1.35 fold enrichment (6-mer frequency, TF over GST control)
binding signal (ERG): 1.33 fold enrichment (6-mer frequency, TF over GST control)
binding signal (ELF1): 1.33 fold enrichment (6-mer frequency, TF over GST control)
binding signal (EHF): 1.31 fold enrichment (6-mer frequency, TF over GST control)
binding signal (SPI1): 1.23 fold enrichment (6-mer frequency, TF over GST control)
binding signal (SPIB): 1.18 fold enrichment (6-mer frequency, TF over GST control)
binding signal (ELK3): 1.4 fold enrichment (6-mer frequency, TF over GST control)
binding signal (FEV): 1.14 fold enrichment (6-mer frequency, TF over GST control)
binding signal (ETV5): 1.26 fold enrichment (6-mer frequency, TF over GST control)
binding signal (SPIC): 1.09 fold enrichment (6-mer frequency, TF over GST control)
binding signal (ELF4): 1.34 fold enrichment (6-mer frequency, TF over GST control)
binding signal (ELK4): 1.31 fold enrichment (6-mer frequency, TF over GST control)
binding signal (ETV2): 1.45 fold enrichment (6-mer frequency, TF over GST control)
binding signal (ELF3): 1.25 fold enrichment (6-mer frequency, TF over GST control)
binding signal (ETV1): 1.2 fold enrichment (6-mer frequency, TF over GST control)
